Measurements reported in the supplement of paper PMC6555819.

Assays:
Experiment in all cases: PBM binding z-score (relative to random genomic background probes); higher = stronger binding; sequences stand for … in GC…GCGATTGACAGCGTAGAATGAAGG
[1] = tested on: FXR:RXRa (NR concentration 270 nM, RXRa partner concentration 90 nM)
Procedure, shortened: (§1)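 The probes on custom Agilent 4×180K protein-binding microarrays were double-stranded, with 34-nt variable regions bearing direct-repeat seeds, single-nucleotide variants, half-site ablations and random human genomic background sequences. Incubation lasted 1 h with ligand-free nuclear receptor dimers in PBS pH 7.4, 2% milk, 0.02% Triton X-100, 1 mM DTT, 0.2 mg/mL BSA and 0.4 mg/ml salmon testes DNA. Antibodies against each partner (one per run) detected bound dimers, and fluorescence scans were regression-normalized. Binding z-scores take the random background probes as reference.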

[2] = tested on: LXRa:RXRa (NR concentration 270 nM, RXRa partner concentration 90 nM)
Procedure, shortened: as §1

[3] = tested on: LXRa homodimer (NR concentration 270 nM)
Procedure, shortened: as §1

[4] = tested on: LXRb:RXRa (NR concentration 270 nM, RXRa partner concentration 90 nM)
Procedure, shortened: as §1

[5] = tested on: LXRb homodimer (NR concentration 270 nM)
Procedure, shortened: as §1

[6] = tested on: PPARa:RXRa (NR concentration 270 nM, RXRa partner concentration 90 nM)
Procedure, shortened: as §1

[7] = tested on: PPARg:RXRa (NR concentration 180 nM, RXRa partner concentration 90 nM)
Procedure, shortened: as §1

[8] = tested on: PPARg:RXRa 270nM:90nM, anti-RXR (NR concentration 270 nM, RXRa partner concentration 90 nM)
Procedure, shortened: as §1

[9] = tested on: PPARg:RXRa 30nM:10nM, anti-RXR (NR concentration 30 nM, RXRa partner concentration 10 nM)
Procedure, shortened: as §1

[10] = tested on: PPARg:RXRa 90nM:30nM, anti-RXR (NR concentration 90 nM, RXRa partner concentration 30 nM)
Procedure, shortened: as §1

[11] = tested on: PPARg:RXRa DBDmut IVT, anti-RXR (DBD mutation: RXRa K156A/R161A, NR concentration 270 nM, RXRa partner concentration 90 nM)
Procedure, shortened: as §1

[12] = tested on: PPARg:RXRa IVT, anti-PPARg (NR concentration 270 nM, RXRa partner concentration 90 nM)
Procedure, shortened: as §1

[13] = tested on: PPARg DBDmut:RXRa IVT, anti-PPARg (DBD mutation: PPARg1 K132A/R137A, NR concentration 270 nM, RXRa partner concentration 90 nM)
Procedure, shortened: as §1

[14] = tested on: PPARg DBDmut IVT, anti-PPARg (DBD mutation: PPARg1 K132A/R137A, NR concentration 270 nM)
Procedure, shortened: as §1

[15] = tested on: PPARg homodimer (NR concentration 180 nM)
Procedure, shortened: as §1

[16] = tested on: PXR:RXRa (NR concentration 270 nM, RXRa partner concentration 90 nM)
Procedure, shortened: as §1

[17] = tested on: PXR homodimer (NR concentration 270 nM)
Procedure, shortened: as §1

[18] = tested on: RARa:RXR (NR concentration 270 nM, RXRa partner concentration 90 nM)
Procedure, shortened: as §1

[19] = tested on: RARa homodimer (NR concentration 270 nM)
Procedure, shortened: as §1

[20] = tested on: RARb:RXRa (NR concentration 270 nM, RXRa partner concentration 90 nM)
Procedure, shortened: as §1

Sequence	PBM binding z-score [1]	PBM binding z-score [2]	PBM binding z-score [3]	PBM binding z-score [4]	PBM binding z-score [5]	PBM binding z-score [6]	PBM binding z-score [7]	PBM binding z-score [8]	PBM binding z-score [9]	PBM binding z-score [10]	PBM binding z-score [11]	PBM binding z-score [12]	PBM binding z-score [13]	PBM binding z-score [14]	PBM binding z-score [15]	PBM binding z-score [16]	PBM binding z-score [17]	PBM binding z-score [18]	PBM binding z-score [19]	PBM binding z-score [20]
CAAACTAGGTCACCGGAAGGTCAATGTCCGCATG	5.97	5.52	3.83	4.64	1.09	6.05	9.44	7.81	5.6	7.57	8.58	8.99	1.98	1.35	6.39	5.65	1.15	6.94	1.41	5.25
CCTGCTAGGTCAAGGTCAGCTAATCTACAGTATG	4.87	3.95	1.09	3.19	0.294	4.45	3.7	4.63	1.39	3.47	4.9	4.64	0.201	-0.28	2.21	3.45	0.401	3.88	1.15	5.09
TGTTGTAGATCAAGCAGGTTAAGAAAGCCTGAGT	-0.212	-0.245	-0.47	-0.0172	-0.215	0.282	-0.51	-0.0645	-0.0716	-0.0785	-0.275	0.329	0.0224	-0.646	-0.211	0.13	0.0391	0.16	0.163	-0.116
AGTCAAAGTTCATCTAGGTAACTTAAGATATGCT	6.76	6.19	5.17	3.8	1.81	4.6	6.6	6.26	2.93	5.64	1.01	3.43	1.87	1.38	4.01	5.28	7.67	3.91	1.85	4.6
TCTGCTAGGTCAACGATTGTCAGCTAATCTGCTA	2.81	1.94	-0.0951	1.4	-0.279	2.93	2.43	2.93	1.9	2.36	4.14	4.13	0.817	0.395	0.734	1.19	-0.478	1.86	-1.01	4.03
GCTAGTTGATCAGTAAAAGGTCACACACCGGTCG	3.16	4.73	4.21	3.98	0.478	4.53	2.11	4.16	1.58	3.46	0.158	1.96	0.246	0.272	2.88	4.83	0.914	5.64	2.24	3.89
CCTCGAAGGACAACAGGAGGTCAGAGCTGCCAGA	0.962	1.97	1.73	1.5	-0.405	2.05	0.581	0.229	-0.343	-0.119	-0.42	0.185	-0.412	-0.537	1.76	1.94	0.545	2.37	0.491	3.06
TCATATAGGTAAATGCTAGTTGAAAGTCCGATCT	0.79	0.719	0.081	0.689	-0.0232	1.09	0.625	1.79	3.76	2.81	4.01	2.25	1.08	1.1	0.913	0.488	0.757	0.405	1.01	0.37
TCGCGGAGGACACGAAGGTCAGAGCTTTCCAGAG	0.923	0.953	0.0426	0.704	-1.29	1.84	0.306	1.15	0.607	0.901	0.6	0.577	-0.818	-2.01	1.37	1.83	0.425	1.74	0.1	3.26
TATAGTTGGTCAAAGGTCACACACTCGAAATGCG	5.81	6.08	3.62	5.5	2.11	6.7	11.4	9.75	9.43	10.9	2.28	6.4	1.87	3.69	4.52	6.04	1.29	6.91	2.66	5.04
GCTAGCAGGCCATTTGGGCCACTCAATGACGGGC	-0.514	-0.935	-0.951	-1.27	-1.17	-0.573	0.102	-0.789	-0.989	-1.19	0.571	0.308	-1.6	-2.1	-1.14	-0.943	-1.18	-1.05	-0.661	-0.143
GCAACGAGGGCAAGTTGATAGCAGAGTTTGATGG	0.996	0.513	-0.434	0.332	-0.572	1.49	0.841	1	0.0166	0.481	2.75	1.85	-0.194	-0.32	0.288	0.924	0.464	0.816	-0.0307	2.8
TCTATTAGTTGATTAGGGCAACTGAAACAGCGGA	0.195	0.677	0.0182	0.747	0.522	0.782	0.0466	1.87	3.5	2.6	2.22	1.45	1.14	0.725	-0.0911	0.233	0.247	0.283	0.703	0.768
ACTCGGAGGACAAAGGTCAAAGCTACGCCAGTGA	6.13	5.86	4.17	5.35	1.64	6.23	8.63	7.42	6.79	8.13	1.44	4.45	-0.163	-0.288	3.24	5.4	0.776	6.35	0.304	5.24
